The subject of test [1] is S. cerevisiae SK1 pCDA2-eGFP (USY613), sporulating. Kind of test: CDA2-GFP sporulation assay sensitivity score (z-score vs DMSO controls); higher = stronger inhibition of sporulation, active = hit call of the paper.
Test [2] concerns S. cerevisiae NKY1551 his4x/his4B, sporulating. Kind of test: HIS4 meiotic recombination assay sensitivity score (z-score vs DMSO controls); higher = stronger inhibition of sporulation/recombination, active = hit call of the paper.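 Note: active if sensitivity score above 5.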
For test [3], the system named is S. cerevisiae AD1-9 (efflux-pump deficient), vegetative growth in YPD. Nature of the test: growth sensitivity score (doubling time z-score vs DMSO controls); higher = slower growth, strongly negative scores also mark growth inhibition (complete suppression), active = hit call of the paper. The procedure, abridged: (§1)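 Optical density of Saccharomyces cerevisiae cultures in microtiter plates was followed every 15 min for 24 hours after seeding at an OD600 of 0.065. Eight solvent-only wells were run per experiment. Growth sensitivity scores were found by subtracting the solvent-only mean from the compound mean and dividing by the solvent-only standard deviation.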

The subject of test [4] is S. cerevisiae BY4741 (wild-type), vegetative growth in YPD. The description is as above. In a few lines:
as §1

SMILES strings stand for the structures. Structures can show the parent of a compound that is named as a salt.
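Throughout, for CDA2-GFP sporulation assay sensitivity score (z-score vs DMSO controls): active if sensitivity score above 5.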

For the compound `O=[N+]([O-])c1cccc2cn[nH]c12` [7-Nitroindazole] (stock concentration (mM, diluted 1:100): 10), the “CDA2-GFP sporulation assay sensitivity score” value in test [1] is 2.93 (inactive). For the same compound, in test [2], the “HIS4 meiotic recombination assay sensitivity score” value was -1.75 (inactive). Also, the growth sensitivity score in test [3] is -1.05 (inactive); in test [4], 0.06 (inactive).
For `O=C(c1ccccc1)c1ccc2n1CCC2C(=O)O` (stereo not drawn) [Toradol] (stock concentration (mM, diluted 1:100): 6.8), in test [1], the “CDA2-GFP sporulation assay sensitivity score” value was -1.05 (inactive). In test [2], the “HIS4 meiotic recombination assay sensitivity score” value was -1.15 (inactive). The growth sensitivity score in test [3] was 0.21 (inactive); in test [4] it was 0.91 (inactive).
`CC(C)(C)NCC(O)c1ccc(O)c(CO)c1` (stereo not drawn) [Salbutamol sulfate] (stock concentration (mM, diluted 1:100): 9.7): the “CDA2-GFP sporulation assay sensitivity score” value in test [1] is -0.05 (inactive). Further, the “HIS4 meiotic recombination assay sensitivity score” value in test [2] is -0.65 (inactive). Besides, the results for the growth sensitivity score in test [3] and in test [4] were -1.51 (inactive) and -0.62 (inactive), respectively.
The like results for `CC(=O)Oc1ccccc1C(=O)Nc1ncc([N+](=O)[O-])s1` [Nitazoxanide] (stock concentration (mM, diluted 1:100): 10) were, in that order, 7.92 (active), 6.54 (active), 0.16 (inactive) and 1.77 (inactive).
With `Cc1cccc(Nc2ccncc2S(=O)(=O)NC(=O)NC(C)C)c1` [Torasemide] (stock concentration (mM, diluted 1:100): 9.9), the “CDA2-GFP sporulation assay sensitivity score” value in test [1] is -0.45 (inactive). Also, in test [2], the “HIS4 meiotic recombination assay sensitivity score” value was 0.74 (inactive). Further, the results for the growth sensitivity score in test [3] and in test [4] were -2.4 and -0.66 (inactive), respectively.
Take `C[C@H](CCC(=O)O)[C@H]1CC[C@H]2[C@@H]3C(=O)C[C@@H]4CC(=O)CC[C@]4(C)[C@H]3CC(=O)[C@]12C` [Dehydrocholic acid] (stock concentration (mM, diluted 1:100): 10): the “CDA2-GFP sporulation assay sensitivity score” value in test [1] was 0.09 (inactive). Besides, in test [2], the “HIS4 meiotic recombination assay sensitivity score” value was -0.93 (inactive). The results for the growth sensitivity score in test [3] and in test [4] were -1.13 (inactive) and -0.69 (inactive), respectively.
`COc1cc2nc(N3CCN(C(=O)C4CCCO4)CC3)nc(N)c2cc1OC` (stereo not drawn) [Terazosin] (stock concentration (mM, diluted 1:100): 9.5): in test [1], the “CDA2-GFP sporulation assay sensitivity score” value is 3.45 (inactive). Also, in test [2], the “HIS4 meiotic recombination assay sensitivity score” value was 0.92 (inactive). Besides, the values for the growth sensitivity score in test [3] and in test [4] were -0.95 (inactive) and -0.03 (inactive), respectively.
As for `Cc1nc(=O)c2cc(CN(C)c3ccc(C(=O)N[C@@H](CCC(=O)O)C(=O)O)s3)ccc2[nH]1` [Raltitrexed] (stock concentration (mM, diluted 1:100): 10), in test [1], the “CDA2-GFP sporulation assay sensitivity score” value was -2.11 (inactive). In test [2], the “HIS4 meiotic recombination assay sensitivity score” value is -0.01 (inactive). For the same compound, the growth sensitivity score in test [3] was -3.39; in test [4], -0.14 (inactive).
As for `COc1ccc(-c2cc(=O)c3c(OC)c(OC)c(OC)c(OC)c3o2)cc1OC` [Nobiletin] (stock concentration (mM, diluted 1:100): 10), in test [1], the “CDA2-GFP sporulation assay sensitivity score” value is 5.43 (inactive). Moreover, the “HIS4 meiotic recombination assay sensitivity score” value in test [2] was 1.02 (inactive). The figures for the growth sensitivity score in test [3] and in test [4] were 3.87 (active) and 4.43 (active), respectively.
`Nc1ccc(O)c(C(=O)O)c1` [Mesalamine] (stock concentration (mM, diluted 1:100): 10): in test [1], the “CDA2-GFP sporulation assay sensitivity score” value was -1.48 (inactive). The “HIS4 meiotic recombination assay sensitivity score” value in test [2] was -2.13 (inactive). Further, the figures for the growth sensitivity score in test [3] and in test [4] were -2.51 and -0.33 (inactive), respectively.
The like results for `CC(=O)CCCCn1c(=O)c2c(ncn2C)n(C)c1=O` [Pentoxifylline] (stock concentration (mM, diluted 1:100): 10) were, in that order, 0.09 (inactive), -0.42 (inactive), -1.09 (inactive) and -0.51 (inactive).
Regarding `COC(=O)C1=C(C)NC(C)=C(C(=O)OCC(C)C)C1c1ccccc1[N+](=O)[O-]` (stereo not drawn) [Nisoldipine] (stock concentration (mM, diluted 1:100): 10), the “CDA2-GFP sporulation assay sensitivity score” value in test [1] is -0.05 (inactive). Also, in test [2], the “HIS4 meiotic recombination assay sensitivity score” value was -2.61 (inactive). Moreover, the growth sensitivity score in test [3] is 89.2 (active); in test [4], 57 (active).
Take `CC[C@H]1OC(=O)[C@H](C)C(=O)[C@H](C)[C@@H](O[C@@H]2O[C@H](C)C[C@H](N(C)C)[C@H]2O)[C@](C)(OC)C[C@@H](C)C(=O)[C@H](C)[C@H]2N(CCCCn3cnc(-c4cccnc4)c3)C(=O)O[C@]12C` [Telithromycin] (stock concentration (mM, diluted 1:100): 10): in test [1], the “CDA2-GFP sporulation assay sensitivity score” value is 4.62 (inactive). Moreover, the “HIS4 meiotic recombination assay sensitivity score” value in test [2] was 0.14 (inactive). In addition, the growth sensitivity score in test [3] is 4.79 (active); in test [4], 0.09 (inactive).
`Nc1[nH]c(=O)ncc1F` [5-Fluorocytosine] (stock concentration (mM, diluted 1:100): 10.5): the “CDA2-GFP sporulation assay sensitivity score” value in test [1] was 0.12 (inactive). The “HIS4 meiotic recombination assay sensitivity score” value in test [2] was -1.29 (inactive). Moreover, the figures for the growth sensitivity score in test [3] and in test [4] were 36.6 (active) and 54.5 (active), respectively.
As to `Fc1ccc([C@@H]2CCNC[C@H]2COc2ccc3c(c2)OCO3)cc1` [Paroxetine] (stock concentration (mM, diluted 1:100): 8.8), the “CDA2-GFP sporulation assay sensitivity score” value in test [1] is -1.35 (inactive). Also, the “HIS4 meiotic recombination assay sensitivity score” value in test [2] is 9.22 (active). Further, the growth sensitivity score in test [3] is 118 (active); in test [4], 1.33 (inactive).
The like results for `CN(C)CCCSc1ccccc1NC(=O)/C=C/c1ccccc1` [Cinanserin] (stock concentration (mM, diluted 1:100): 10) were, in that order, 1.28 (inactive), 7.73 (active), 41.8 (active) and 1.35 (inactive).
For `CNS(=O)(=O)Cc1ccc2[nH]cc(CCN(C)C)c2c1` [Sumatriptan succinate] (stock concentration (mM, diluted 1:100): 7.2), the “CDA2-GFP sporulation assay sensitivity score” value in test [1] is -0.43 (inactive). The “HIS4 meiotic recombination assay sensitivity score” value in test [2] is -0.69 (inactive). The growth sensitivity score in test [3] is 0.45 (inactive); in test [4], -1.56 (inactive).

Values taken from the supplement of paper PMC3414501.
